PAFAH1B2 inh = PAFAH1B2 enzyme inhibitors, primary screen, biochemical, fluorescence polarization, human; inhibition, % at 3.39 µM; recombinant PAFAH1B2, FP-rhodamine activity probe; 340,000 compounds, 1.2% hits; AID 492953, 2010; Platelet-activating factor acetylhydrolase IB subunit alpha2 (Homo sapiens), P68402;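 active = inhibition above the mean of all tested compounds plus 3 SD, cut at about 24% in these data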;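 note: 0% = enzyme with DMSO and 100% = wells lacking PAFAH1B2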
pPAFAH FP inh = pPAFAH enzyme inhibitors, primary screen, biochemical, fluorescence polarization, human. Platelet-activating factor acetylhydrolase (Homo sapiens), Q13093. recombinant pPAFAH, FP-rhodamine probe fluorescence polarization. inhibition, % at 3.39 µM. 330,000 compounds, 1.5% hits. AID 463082, 2010;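 active = inhibition above the mean inhibition across the screen plus 3 SD, cut at about 25% in these data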;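 note: inhibitors block binding of the rhodamine activity-based probe so polarization drops; 0% = enzyme with DMSO and 100% = wells lacking pPAFAH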
PAFAH1B3 FP inh = PAFAH1B3 enzyme inhibitors, primary screen, biochemical, fluorescence polarization, human. Platelet-activating factor acetylhydrolase IB subunit alpha1 (Homo sapiens), Q15102. recombinant PAFAH1B3, FP-rhodamine probe. inhibition, % at 3.39 µM. 340,000 compounds, 0.28% hits;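 active = inhibition above the screen-wide average of all tested compounds plus 3 SD, cut at about 25% in these data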;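 note: 0% = enzyme with DMSO only and 100% = wells lacking PAFAH1B3 protein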
Target sequence (Q15102 whole entry, looked up): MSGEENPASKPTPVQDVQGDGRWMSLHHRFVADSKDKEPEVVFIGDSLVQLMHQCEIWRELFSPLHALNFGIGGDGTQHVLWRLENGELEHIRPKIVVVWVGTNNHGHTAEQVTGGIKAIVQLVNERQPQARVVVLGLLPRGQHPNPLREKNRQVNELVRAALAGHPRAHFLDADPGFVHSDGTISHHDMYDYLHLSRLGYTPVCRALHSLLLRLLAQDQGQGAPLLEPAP
PP1 inh = PP1-alpha phosphatase inhibitors, primary screen, counter-screen for PP5 inhibitor project, biochemical, fluorescence, OMFP substrate, single point. purified PP1alpha. 320,000 compounds, 0.9% hits. Serine/threonine-protein phosphatase PP1-alpha catalytic subunit (Homo sapiens), P62136. inhibition, % at 6.7 µM;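 active = inhibition above the mean inhibition of all tested compounds plus 3 SD, computed separately for each screening campaign, cut at about 15% in these data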
Target sequence (P62136 whole entry, looked up): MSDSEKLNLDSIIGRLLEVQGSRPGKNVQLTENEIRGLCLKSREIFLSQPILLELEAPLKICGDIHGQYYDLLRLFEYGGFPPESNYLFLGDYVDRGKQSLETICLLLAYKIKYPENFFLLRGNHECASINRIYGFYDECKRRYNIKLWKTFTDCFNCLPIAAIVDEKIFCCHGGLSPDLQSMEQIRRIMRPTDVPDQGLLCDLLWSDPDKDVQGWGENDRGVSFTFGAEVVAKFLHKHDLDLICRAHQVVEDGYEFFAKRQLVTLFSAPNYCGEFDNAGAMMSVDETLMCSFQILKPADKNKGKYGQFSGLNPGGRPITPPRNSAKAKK
PAFAH2 inh = PAFAH2 enzyme inhibitors, primary screen, biochemical, fluorescence polarization, human | Platelet-activating factor acetylhydrolase 2, cytoplasmic (Homo sapiens), Q99487 | recombinant PAFAH2, FP-rhodamine activity probe | inhibition, % at 3.39 µM | 340,000 compounds, 0.99% hits | AID 492956, 2010;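 active = inhibition above the mean over all tested compounds plus 3 SD, cut at about 30% in these data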;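 note: inhibitors block probe labeling of enzyme so polarization drops; 0% = enzyme with DMSO and 100% = wells lacking PAFAH2 protein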
PP5 inh = PP5 phosphatase inhibitors, primary screen, biochemical, fluorescence | purified PP5c, OMFP substrate fluorescence | 320,000 compounds, 0.18% hits | AID 1987, 2009 | inhibition, % at 6.7 µM | Serine/threonine-protein phosphatase 5 (Homo sapiens), P53041;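 active = inhibition above the campaign's mean inhibition across all tested compounds plus 3 SD, cut at about 9.5% in these data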;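 note: 0% = DMSO only and 100% = 100 µM cantharidin control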
PAFAH2 FP conf = PAFAH2 enzyme inhibitors, confirmation, biochemical, fluorescence polarization, human | inhibition, % at 3.39 µM | shares compounds with PAFAH2 inh | AID 493030, 2011 | 2,300 compounds, 65% hits | recombinant PAFAH2, FP-rhodamine activity probe;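 active = mean inhibition over three repeats above a set limit taken from the earlier primary screen, cut at about 30% in these data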;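 note: inhibitor blocks binding of rhodamine activity probe so polarization falls; 0% = enzyme with DMSO and 100% = wells lacking PAFAH2 protein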
* marks the source's active call; other numbers are inactive results; / = not tested or not shown. Rows were chosen to be rich in hits. Some 3.4% of all compounds tested hit in one or more screens of this group.

SMILES | PAFAH1B2 inh | pPAFAH FP inh | PAFAH1B3 FP inh | PP1 inh | PAFAH2 inh | PP5 inh | PAFAH2 FP conf
CCN(CC)S(=O)(=O)c1ccc(C(=O)Nc2nnc(CSC)o2)cc1 | -1 | 4 | 5 | 8 | -3 | 0 | /
Fc1cccc(NC(=S)N2CCCC2)c1 | 5 | -4 | 2 | 2 | -3 | 0 | /
CC(NC(=O)COC(=O)c1ccc(CO)cc1)C1CC2CCC1C2 (stereo not drawn) | 2 | 1 | 2 | 0 | 68* | 0 | 64*
O=C(COC(=O)/C=C/c1ccc(OC(F)F)cc1)NC1CCCCCC1 | 4 | 21 | 6 | / | 75* | / | 70*
CCCc1ccc(-c2cc(C(=O)NN3CCOCC3)c3ccccc3n2)cc1 | 2 | -1 | 5 | -2 | -3 | 2 | /
COc1ccc(CCNC(=O)CNS(=O)(=O)c2ccc(F)c(Cl)c2)cc1OC | 2 | -8 | -2 | 6 | 12 | -5 | /
COc1ccccc1/C=C/C(=O)OCC(=O)NCc1ccco1 | 5 | 4 | 8 | 0 | 62* | 2 | 53*
CC(=O)Oc1cccc(-c2nc3ccccc3c(=O)o2)c1 | -2 | 3 | 16 | -4 | 40* | -2 | 27
O=C(COC(=O)c1ccc2c(c1)OCCO2)Nc1ccc(F)cc1 | 1 | / | 13 | / | 81* | / | 82*
Cc1nc2cc(C(F)(F)F)ccc2n1CCNc1nc(-c2ccc([N+](=O)[O-])c(Cl)c2)cs1 | 24 | 6 | 6 | 2 | 1 | 3 | /
COc1cc(/C=N/NC(=O)Cc2ccccc2)ccc1Oc1ccc([N+](=O)[O-])cc1[N+](=O)[O-] | -2 | 1 | 0 | 1 | -10 | 3 | /
CC1(C)CC(=O)C2=C(C1)Oc1ncn(Cc3ccco3)c(=N)c1C2c1ccccc1 (stereo not drawn) | 9 | 2 | 2 | 0 | 12 | 5 | /
CN(C)S(=O)(=O)c1cc(NC(=O)COC(=O)c2ccc3c(c2)OCO3)ccc1Cl | 4 | -1 | 8 | -3 | 57* | -1 | 78*
Cc1ccc(C(=O)OCC(=O)NCc2cccs2)s1 | 2 | / | 1 | / | 65* | / | 57*
O=S(=O)(CCc1ccccc1)N1CCOCC1 | 1 | 2 | 6 | -1 | 4 | 3 | /
CN(C)S(=O)(=O)c1ccc(Cl)c(NC(=O)COC(=O)c2ccc(O)cc2)c1 | 2 | 14 | 7 | -2 | 59* | -1 | 55*
Cc1ccc(S(=O)(=O)N(C)C)cc1NC(=O)COC(=O)c1ccc2c(c1)OCO2 | 2 | 0 | -3 | -1 | 60* | 1 | 52*
CCn1c(C)cc(/C=C2\NC(=O)N(Cc3ccc(Cl)cc3)C2=O)c1C | 8 | 11 | 1 | 14 | 3 | 2 | /
O=C(COC(=O)/C=C/c1ccc(Cl)cc1)NC1CCCC1 | 6 | 2 | 6 | -5 | 64* | 3 | 67*
C=CCOc1nc(-c2ccncc2)nc2ccccc12 | 4 | 3 | 2 | 4 | 1 | 0 | /
COc1ccc(OC)c(/C=C/C(=O)OCC(=O)NCc2ccccc2)c1 | 0 | 6 | 3 | / | 46* | / | 28
Cc1c(C)c2ccc(OCC(=O)N[C@@H](Cc3ccccc3)C(=O)O)cc2oc1=O | -1 | 1 | 7 | -6 | -3 | 3 | /
COc1ccc(/C=C/C(=O)OCC(=O)Nc2ccc(Cl)cc2F)cc1S(=O)(=O)N1CCOCC1 | 3 | 2 | 4 | -3 | 73* | 3 | 48*
O=C(Nc1ccc(S(=O)(=O)Nc2ncccn2)cc1)c1ccccc1NS(=O)(=O)c1ccc(Cl)cc1 | 3 | 5 | 3 | 4 | 50* | 3 | 50*
O=C(NN1CCOCC1)c1ccccc1NS(=O)(=O)c1ccc(F)cc1F | 3 | 0 | 3 | / | 70* | / | 78*
SMILES | PAFAH1B2 inh | pPAFAH FP inh | PAFAH1B3 FP inh | PP1 inh | PAFAH2 inh | PP5 inh | PAFAH2 FP conf
COc1cccc(-c2nc(CS(=O)(=O)CC(=O)Nc3cccc(C(C)=O)c3)c(C)o2)c1 | 3 | 2 | 7 | -1 | 5 | 3 | /
CC(C)(C)S(=O)(=O)c1cnc2c(S(=O)(=O)c3ccccc3)cnn2c1N | -2 | 5 | 1 | -4 | 30* | 0 | 0
Cc1ccc2nsnc2c1S(=O)(=O)NCc1ccc2c(c1)OCO2 | 3 | -3 | 1 | -12 | -2 | 2 | /
CCOC(=O)CSc1nc2c(sc(=S)n2-c2ccccc2OC)c(=O)n1-c1ccccc1OC | -4 | 8 | -1 | -3 | 0 | 1 | /
COc1ccccc1C/C(N)=N/OC(=O)c1ccc(C)c([N+](=O)[O-])c1 | 2 | 6 | 5 | -4 | 24 | 1 | /
O=C(Nc1ncccn1)c1ccc([N+](=O)[O-])o1 | 8 | 9 | 8 | -2 | 78* | -1 | 67*
Cn1c(=O)c(Nc2ccc(Cl)cc2)c2c3c(cccc31)C(=O)c1ccccc1-2 | / | 20 | / | -3 | / | -2 | /
COc1cc(/C=C/C(=O)OCN2C(=O)c3ccccc3C2=O)ccc1OC(F)F | -1 | / | 5 | / | 4 | / | /
CC(C)NC(=S)N/N=C/c1cc(Br)ccc1O | 8 | 14 | 6 | -1 | 32* | 5 | 32*
O=C(COC(=O)c1cc(S(=O)(=O)N2CCOCC2)ccc1F)Nc1ccc2c(c1)OCO2 | -1 | 8 | 0 | / | 3 | / | /
O=C(NC1CCCCC1)N(CCN1CCOCC1)Cc1cc2cc3c(cc2[nH]c1=O)OCCO3 | 1 | 0 | 3 | 2 | 8 | -4 | /
COC(=O)N1N=C(c2ccc(Br)cc2)CC1(O)C(F)(F)F (stereo not drawn) | -1 | -1 | -1 | 0 | 2 | -1 | /
O=C(COC(=O)/C=C/c1ccccc1[N+](=O)[O-])NCC(F)(F)F | -3 | 16 | 4 | -7 | 30* | 0 | 16
COCCSc1ncnc2c1oc1nc3c(cc12)COC(C)(C)C3 | 8 | 5 | 5 | -2 | 1 | 0 | /
COc1ccccc1/C=C/C(=O)OCC(=O)NC1CC1 | 3 | / | 8 | / | 64* | / | 64*
O=C(CNC1CCCCCC1)Nc1ccc(N2CCCC2)cc1 | / | 5 | / | 1 | / | 2 | /
COc1ccc(OC)c(CCNC(=O)CN2C(=O)CCSc3ccccc32)c1 | 16 | 2 | 17 | 0 | 36* | -1 | -7
O=C(/C=C/c1ccco1)NCC1CCCO1 (stereo not drawn) | -3 | 1 | 5 | 5 | 14 | -10 | /

Compound activity deposited in PubChem by The Scripps Research Institute Molecular Screening Center.
